{"source": "paper PMC8384837", "about": "“Expanding the binding specificity for RNA recognition by a PUF domain”", "assay_in_all_cases": "yeast three-hybrid, YBZ-1, SC-Leu-His + 0.5 mM 3-AT, 4 days", "conditions_in_all_cases": "tags: N-Gal4 AD-HA kept; label: inside an RPR1-promoter hybrid RNA with tandem MS2 sites; ssRNA", "key": {"PUM1 PUF domain R4-SNC": {"biological_target": "PUM1 PUF domain R4-SNC (Homo sapiens, UniProt Q14671 828-1176, N971S;H972N;Q975C)", "method_in_brief": "(§1)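 Sequencing with Illumina followed PCR amplification of the repeat regions from transformants grown four days on SC-Leu (input) or SC-Leu-His + 0.5 mM 3-AT (selection). The transformants were strain YBZ-1 with a LexA–MS2 coat fusion and a HIS3 reporter, carrying Pumilio-1 PUF domain libraries and matching RNA elements. The interaction score is the log change in variant frequency from input to selection, computed in log2 with a pseudocount of 1 for absent variants.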"}, "PUM1 PUF domain R3-EFE": {"biological_target": "PUM1 PUF domain R3-EFE (Homo sapiens, UniProt Q14671 828-1176, C935E;R936F;Q939E)", "method_in_brief": "as §1"}, "PUM1 PUF domain R3-RTL": {"biological_target": "PUM1 PUF domain R3-RTL (Homo sapiens, UniProt Q14671 828-1176, C935R;R936T;Q939L)", "method_in_brief": "as §1"}, "PUM1 PUF domain R5-AVR": {"biological_target": "PUM1 PUF domain R5-AVR (Homo sapiens, UniProt Q14671 828-1176, C1007A;R1008V;Q1011R)", "method_in_brief": "as §1"}, "PUM1 PUF domain R5-KHC": {"biological_target": "PUM1 PUF domain R5-KHC (Homo sapiens, UniProt Q14671 828-1176, C1007K;R1008H;Q1011C)", "method_in_brief": "as §1"}, "PUM1 PUF domain R8-VWK": {"biological_target": "PUM1 PUF domain R8-VWK (Homo sapiens, UniProt Q14671 828-1176, N1122V;Y1123W;Q1126K)", "method_in_brief": "as §1"}, "PUM1 PUF domain R6-SYS": {"biological_target": "T1, PUM1 PUF domain R6-SYS (Homo sapiens, UniProt Q14671 828-1176, N1043S;Q1047S)", "T1 sequence": "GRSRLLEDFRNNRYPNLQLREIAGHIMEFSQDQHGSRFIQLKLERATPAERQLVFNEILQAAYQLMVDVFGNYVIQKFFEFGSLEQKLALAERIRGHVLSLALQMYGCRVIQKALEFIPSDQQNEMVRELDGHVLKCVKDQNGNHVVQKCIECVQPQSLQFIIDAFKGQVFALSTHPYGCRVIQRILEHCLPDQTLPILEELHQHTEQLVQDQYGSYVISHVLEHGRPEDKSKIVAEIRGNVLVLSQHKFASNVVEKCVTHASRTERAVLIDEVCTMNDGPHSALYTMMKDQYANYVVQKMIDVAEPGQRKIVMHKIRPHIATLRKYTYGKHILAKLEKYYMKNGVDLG", "method_in_brief": "as §1"}, "PUM1 PUF domain R6-AFG": {"biological_target": "T2, PUM1 PUF domain R6-AFG (Homo sapiens, UniProt Q14671 828-1176, N1043A;Y1044F;Q1047G)", "T2 sequence": "T1 sequence with S216A, Y217F, S220G", "method_in_brief": "as §1"}, "PUM1 PUF domain R5-SRQ": {"biological_target": "PUM1 PUF domain R5-SRQ (Homo sapiens, UniProt Q14671 828-1176, C1007S)", "method_in_brief": "as §1"}, "PUM1 PUF domain R2-KKG": {"biological_target": "PUM1 PUF domain R2-KKG (Homo sapiens, UniProt Q14671 828-1176, N899K;Y900K;Q903G)", "method_in_brief": "as §1"}}, "note": "Substitutions are numbered along the chain they refer to."}
{"sequence": "GGCUAGAACUAGUGGAUCCCCCGGCGCCCGGCGGCUCGAGCCCGGGUAAGUGUAUAUAGUCUGCAUGCCGCCGGGCGCCAUGCCUGCAGGUCGACUCUAGAAAACAUG", "values": [{"measurement": "binding signal", "setting": "PUM1 PUF domain R4-SNC", "value": "3.92 log2 enrichment (interaction score)"}]}
{"sequence": "GGCUAGAACUAGUGGAUCCCCCGGCGCCCGGCGGCUCGAGCCCGGGUAAGUGUAAUUAGUCUGCAUGCCGCCGGGCGCCAUGCCUGCAGGUCGACUCUAGAAAACAUG", "values": [{"measurement": "binding signal", "setting": "PUM1 PUF domain R3-EFE", "value": "3.56 log2 enrichment (interaction score)"}, {"measurement": "binding signal", "setting": "PUM1 PUF domain R3-RTL", "value": "2.61 log2 enrichment (interaction score)"}]}
{"sequence": "GGCUAGAACUAGUGGAUCCCCCGGCGCCCGGCGGCUCGAGCCCGGGUAAGUGUAAGUAGUCUGCAUGCCGCCGGGCGCCAUGCCUGCAGGUCGACUCUAGAAAACAUG", "values": [{"measurement": "binding signal", "setting": "PUM1 PUF domain R3-EFE", "value": "5.2 log2 enrichment (interaction score)"}]}
{"sequence": "GGCUAGAACUAGUGGAUCCCCCGGCGCCCGGCGGCUCGAGCCCGGGUAAGUGUACAUAGUCUGCAUGCCGCCGGGCGCCAUGCCUGCAGGUCGACUCUAGAAAACAUG", "values": [{"measurement": "binding signal", "setting": "PUM1 PUF domain R4-SNC", "value": "2.48 log2 enrichment (interaction score)"}]}
{"sequence": "GGCUAGAACUAGUGGAUCCCCCGGCGCCCGGCGGCUCGAGCCCGGGUAAGUGUAAAUAGUCUGCAUGCCGCCGGGCGCCAUGCCUGCAGGUCGACUCUAGAAAACAUG", "values": [{"measurement": "binding signal", "setting": "PUM1 PUF domain R5-AVR", "value": "1.73 log2 enrichment (interaction score)"}, {"measurement": "binding signal", "setting": "PUM1 PUF domain R5-KHC", "value": "3.4 log2 enrichment (interaction score)"}, {"measurement": "binding signal", "setting": "PUM1 PUF domain R4-SNC", "value": "2.78 log2 enrichment (interaction score)"}, {"measurement": "binding signal", "setting": "PUM1 PUF domain R8-VWK", "value": "4.11 log2 enrichment (interaction score)"}, {"measurement": "binding signal", "setting": "PUM1 PUF domain R6-SYS", "value": "3 log2 enrichment (interaction score)"}, {"measurement": "binding signal", "setting": "PUM1 PUF domain R6-AFG", "value": "3.11 log2 enrichment (interaction score)"}]}
{"sequence": "GGCUAGAACUAGUGGAUCCCCCGGCGCCCGGCGGCUCGAGCCCGGGUAAGUGUCAAUAGUCUGCAUGCCGCCGGGCGCCAUGCCUGCAGGUCGACUCUAGAAAACAUG", "values": [{"measurement": "binding signal", "setting": "PUM1 PUF domain R5-AVR", "value": "4.64 log2 enrichment (interaction score)"}]}
{"sequence": "GGCUAGAACUAGUGGAUCCCCCGGCGCCCGGCGGCUCGAGCCCGGGUAAGUGUGAAUAGUCUGCAUGCCGCCGGGCGCCAUGCCUGCAGGUCGACUCUAGAAAACAUG", "values": [{"measurement": "binding signal", "setting": "PUM1 PUF domain R5-AVR", "value": "0.2 log2 enrichment (interaction score)"}, {"measurement": "binding signal", "setting": "PUM1 PUF domain R5-SRQ", "value": "3.6 log2 enrichment (interaction score)"}]}
{"sequence": "GGCUAGAACUAGUGGAUCCCCCGGCGCCCGGCGGCUCGAGCCCGGGUAAGUGUAAAGAGUCUGCAUGCCGCCGGGCGCCAUGCCUGCAGGUCGACUCUAGAAAACAUG", "values": [{"measurement": "binding signal", "setting": "PUM1 PUF domain R2-KKG", "value": "7.11 log2 enrichment (interaction score)"}]}
{"sequence": "GGCUAGAACUAGUGGAUCCCCCGGCGCCCGGCGGCUCGAGCCCGGGUAAGUGUUAAUAGUCUGCAUGCCGCCGGGCGCCAUGCCUGCAGGUCGACUCUAGAAAACAUG", "values": [{"measurement": "binding signal", "setting": "PUM1 PUF domain R5-KHC", "value": "6.52 log2 enrichment (interaction score)"}]}
